Results as given in the supplement of paper PMC10338343.
± gives the standard deviation.

test system: MILI (PIWIL2) piRISC loaded with L1MC piRNA (26 nt); assay: pre-steady-state target cleavage rate (min^-1); guide: L1MC piRNA 5'p-UAACUAAAUACUAUGCAAGCUGUAGG; higher = faster piRNA-guided slicing of the target; details: auxiliary factor: 500 nM mouse GTSF1
Procedure, shortened: (§1)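 Cleave-'n-Seq reactions paired 0.1 nM transcribed, DNA-blocked target RNA library with 1 nM active affinity-purified piRISC holding one synthetic guide, plus or minus 500 nM GTSF1 partner protein, in HEPES–potassium acetate buffer at 33 °C for 0–8 or 0–960 min. After sequencing of uncleaved targets and normalisation to depth and weakly complementary targets, the pre-steady-state cleavage rate was taken from a burst-and-steady-state fit. Three trials were pooled, and k3 was capped at 0.0001 min^-1.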

pre-steady-state target cleavage rate, 0.0665 ± 0.018:
UCCUGGAUGUCCAUGCAUAGUAUUAAGUUA

pre-steady-state target cleavage rate, 0.0665 ± 0.022:
UCCUGGAUGUCCUUGCAUAGUAUUUCAGUUA

pre-steady-state target cleavage rate, 0.0314 ± 0.01:
UCCUGGAUGUCGUAGCAUAGUAUUUUGUUA

pre-steady-state target cleavage rate, 0.00737 ± 0.0053:
UCCUGGAUGAGCUUGCAUAGUAAUUAGAAA

pre-steady-state target cleavage rate, 0.0258 ± 0.008:
UCCUGCUACAGGAAGCAUAGUAUUUACAAA

pre-steady-state target cleavage rate, 0.158 ± 0.026:
UCCUGGAUGAGCUUGCAUAGUAGUUAGUUA

pre-steady-state target cleavage rate, 0.0441 ± 0.015:
UCCUGGAACACCUUGCAUAGUAUUUUCAAA

pre-steady-state target cleavage rate, 0.0179 ± 0.0057:
UCCUGGAUGUGCUUGCAAAGUAUUUUGUUA

pre-steady-state target cleavage rate, 0.00944 ± 0.0051:
UCCUGGAUGUCCUUGCUAAGUAUUUAGUUA

pre-steady-state target cleavage rate, 0.0263 ± 0.0083:
UCCUGGAUGUCGAUGCAUAGUAUUCAGUUA

pre-steady-state target cleavage rate, 0.043 ± 0.016:
UCCUGGUACAGCUUGGUUAGUAUUUAGAAA

pre-steady-state target cleavage rate, 0.0163 ± 0.0062:
UCCUGGAUGUCCAUGCAUAGUAUUUAGAUA

pre-steady-state target cleavage rate, 0.0473 ± 0.0079:
UCCUCGUACAGCUUGCAUAGAAUUUAGUUA

same assay, conditions: auxiliary factor: none (no GTSF1)

pre-steady-state target cleavage rate, < 0.0001:
UCCUGGAUGUCGAAGCAUAGUAUUUGUUA
UCCUGGAUGUCGAACCAUACGUAUUUAGUUA
UCCUGGAUGUCGAACGUAUGUAUUUAGUAA

test system: EfPiwi piRISC loaded with L1MC piRNA (26 nt); assay: pre-steady-state target cleavage rate (min^-1); auxiliary factor: none (no Gtsf1); guide: L1MC piRNA 5'p-UAACUAAAUACUAUGCAAGCUGUAGG; MIWI and MILI are mouse PIWI proteins and EfPiwi is from a freshwater sponge; tags in brackets are library labels; higher = faster piRNA-guided slicing of the target; details: not given
Procedure, shortened: as §1

pre-steady-state target cleavage rate, 0.00853 ± 0.0037:
UCCUCGUACAGCUUGCAUAGAAUUUAGUUA

pre-steady-state target cleavage rate, 0.00517 ± 0.0042:
UCCUGGAUGAGCUUGCAUAGUAGUUAGUUA

pre-steady-state target cleavage rate, < 0.0001:
UCCUGGAUGUCCUUGCAUAGUAUUUCAGUUA
UCCUGGUACAGCUUGGUUAGUAUUUAGAAA
UCCUGGAACACCUUGCAUAGUAUUUUCAAA
UCCUGGAUGUCGAUGCAUAGUAUUCAGUUA
UCCUGGAUGUCGAAGCAUAGUAUUUAGCUA
UCCUGGAUGUCGAAGCAUAGUAUUUGUUA
UCCUGGAUGUCGAACGUAUGUAUUUGAGUUA
UCCUGGAUGUCGUAGCAUAGUAUUUUGUUA
UCCUGGAUGUGCUUGCAAAGUAUUUUGUUA
UCCUGGAUGUCGAACGAUAGUAUUUGGUUA
UCCUGGAUGUCCUUGCUAAGUAUUUAGUUA
UCCUGGAUGUCGAACGUAUCUAUCUUAGUUA
UCCUGGAUGUCGUUGCAUAGUUUUAGUUA
UCCUGGAUGUCGUUGCAUAGUAUUUAUUA
UCCUGGAUGUCGAAGGAUAGUAUUUUGUUA
UCCUGGAACAGCUUGCAUUCUAUUUACAAA
UCCUGCUACAGCUUCGUUAGUAUUUUCAAA
UCCUGGAUGUCGUUGCAUAGAUAUUAGUUA
UCCUGGAUGUCGUUGCAUAGAUUUAGUUA
UCCUGGAUGUCGAAGCAUAGUUUUUACUUA
UCCUGCUACAGCUUGCAAUCAUAAAUCAAA [g14:g25:cont:t1A]
UCCUGGAUGUCGAACGUAUGUAUAUUAGUUA
UCCUGGAUGUCCAUGCAUAGUAUUUAGAUA
UCCUGGAUGUCGAACCAUACGUAUUUAGUUA
UCCUCCUACACGAUGCAUAGUAUUUACAAA
UCCUGGUACAGGAUGCAUAGUAUUUUCAAA
UCCUGGAUGUCGUUGCAUAGUAUUUAGCUA
UCCUGGAUGUCGAUGCAUAGGAUUUAGUUA
UCCUGGAUGUCCUUCCAUAGUAAUUAGUUA
UCCUGGAUGUCGAACGAAGUAUUUAGUUA
UCCUGGAUGAGCUUGCAUAGUAAUUAGAAA
UCCUGGAUGUCGAACGUUAGUAUUUAGAUUA
UCCUGGAUGUCGAAGCAUAGUAUUUACUAA
UCCUGGAUGUCCAUGCAUAGUAUUAAGUUA
UCCUGGAUGUCGAACGUUAGUCAUUUAGUUA
UCCUGGAUGUCGAACGUAUGUAUUUAGUAA
UCCUGGAUGUCGAAGCAUAGAUAUUUAGUUA
UCCUGCUACAGGAAGCAUAGUAUUUACAAA
